# The campaign covered roughly 69,000 compounds. About 1,000 (1.4%) showed an effect of 50% or more. This excerpt belongs to a sample that is enriched for strong results.
# Test system: Leishmania donovani
# Assay: Leishmania intramacrophage assay
# Assay type: functional, organism-based
# Parameters: scale not given: in the data most compounds retested in dose-response had high values
structure (smiles),measurement,setting,value
O=C(c1ccc(NCc2ccco2)nc1)N1CCc2ccccc21,Percent Effect,"30.3 µM, […]",-1.41%
Fc1ccc2[nH]c3c(c2c1)CCN1C(c2ccncc2)N2CCC31CC2 (stereo not given),Percent Effect,"30.3 µM, […]",86.05%
CC(=O)NC1CCCc2c1[nH]c1ccc(F)cc21 (stereo not given),Percent Effect,"30.3 µM, […]",4.787%
Fc1ccc2[nH]c3c(c2c1)CCN1C(c2ccccn2)N2CCC31CC2 (stereo not given),Percent Effect,"30.3 µM, […]",22.17%
O=C(OCc1ccccc1)N1CC[C@H]2CC(CO)O[C@@H]2C1 (stereo not given in full),Percent Effect,"30.3 µM, […]",-47.27%
CN1CCC(n2nc(Cc3cccc(Cl)c3)nc2Cn2ccnc2)CC1,Percent Effect,"30.3 µM, […]",15.54%
Cc1noc(C)c1CCCNC(=O)C1CCN(C(=O)C2CC2)CC1,Percent Effect,"30.3 µM, […]",-2.423%
CC(C)Cc1noc(C2CCCN(C(=O)CCc3cnn(C)c3)C2)n1 (stereo not given),Percent Effect,"30.3 µM, […]",5.747%
CCCN1CCC(NC(=O)c2csc(C)c2-c2ccccc2)CC1,Percent Effect,"30.3 µM, […]",11.13%
CCCN1CCC(NC(=O)Nc2ccc(OC)c(OC)c2)CC1,Percent Effect,"30.3 µM, […]",8.2%
CCCN1CCC(Nc2cc(-c3ccccc3)ccc2OC)CC1,Percent Effect,"30.3 µM, […]",94.4%
Cc1ccc(C2CCCN(C(=O)c3cnn(C)c3)C2)nc1 (stereo not given),Percent Effect,"30.3 µM, […]",-15.16%
O=C(c1cc(Cl)ccc1F)N1CCCC1Cn1cccn1 (stereo not given),Percent Effect,30 µM,-22.81%
COc1cc(NCc2ccncc2)c(-c2nn[nH]n2)cc1OC,Percent Effect,"30.3 µM, […]",-13.14%
COCCN1C(=O)CCC12CCN(C(=O)CNC(C)=O)CC2,Percent Effect,"30.3 µM, […]",21.99%
COc1cc(-c2cc(C3CCOC3)c(C#N)c(N)n2)ccc1O (stereo not given),Percent Effect,"30.3 µM, […]",14.88%
COCC(=O)NCc1cnc(C)nc1-c1cn(C)c2ccc(OC)cc12,Percent Effect,"30.3 µM, […]",7.699%
COc1ccc2c(c1)c(-c1nc(C)ncc1CN)cn2C,Percent Effect,"30.3 µM, […]",49%
COc1ccc2c(c1)c(-c1nc(N(C)C)ncc1CN)cn2C,Percent Effect,"30.3 µM, […]",97.85%
Cc1ccccc1C(C)NC(=O)CN1CCN(Cc2ccc(Br)s2)CC1 (stereo not given),Percent Effect,"30.3 µM, […]",-13.55%
CCn1cc(NC(=O)NCc2ccc3c(c2)OCO3)cn1,Percent Effect,30 µM,18.35%
O=C(NC1CC(F)(F)C1)[C@]12COC[C@H]1CN(Cc1ccccc1)C2.O=C(O)C(F)(F)F,Percent Effect,"30.3 µM, […]",18.84%
O=C(NC1CC(F)(F)C1)[C@]12COC[C@H]1CN(Cc1ccsc1)C2,Percent Effect,"30.3 µM, […]",55.66%
Cc1ncsc1CN1C[C@@H]2COC[C@]2(C(=O)NC2CC(F)(F)C2)C1.O=C(O)C(F)(F)F,Percent Effect,"30.3 µM, […]",30.87%
CNS(=O)(=O)c1cccc(C(C)NCc2ccc(C)c(C)c2)c1 (stereo not given),Percent Effect,"30.3 µM, […]",17.01%
C[C@@H](N)C(=O)N1CC2(CCNCC2)c2cc(Cl)ccc21.Cl.Cl,Percent Effect,"30.3 µM, […]",18.29%
Cl.O=C(c1ccccc1F)N1CC2(CCNCC2)c2cc(Cl)ccc21,Percent Effect,"30.3 µM, […]",46.46%
CCOC(=O)N1CC2(CCNCC2)c2cc(Cl)ccc21.Cl,Percent Effect,"30.3 µM, […]",67.51%
CN(C)C(=O)N1CC2(CCNCC2)c2cc(Cl)ccc21.Cl,Percent Effect,"30.3 µM, […]",-49.76%
Cl.Cl.O=C([C@H]1CCCN1)N1CC2(CCNCC2)c2cc(Cl)ccc21,Percent Effect,"30.3 µM, […]",35.2%
Cc1ccc2c(c1)C1(CCNCC1)CN2C(=O)C(C)C,Percent Effect,"30.3 µM, […]",17.68%
CC(C)C[C@H](N)C(=O)N1CC2(CCNCC2)c2cc(Cl)ccc21.Cl.Cl,Percent Effect,"30.3 µM, […]",94.41%
Cl.Cl.O=C([C@@H]1CSCN1)N1CC2(CCNCC2)c2cc(Cl)ccc21,Percent Effect,"30.3 µM, […]",30.82%
CCc1noc(C)c1C(=O)N(C)Cc1ncc(C)c(OC)c1C,Percent Effect,"30 µM, 30.03 µM",17.33%
CN(CCCC#N)C1CCCN(Cc2noc(C3CC3)n2)C1 (stereo not given),Percent Effect,"30 µM, 30.03 µM",35.66%
Cc1cccnc1CC(C)N(C)C(=O)c1cccs1 (stereo not given),Percent Effect,"30.3 µM, […]",22.03%
CNC(=O)c1cnc(/C=C/c2cc(OC)c(O)c(OC)c2)s1,Percent Effect,"30.3 µM, […]",3.705%
CCn1cc(NC(=O)C(C)n2ncc(Cl)c2C)c(C(=O)NCC(C)C)n1 (stereo not given),Percent Effect,"30.3 µM, […]",23.51%
CC(Oc1ccc2c(c1)OCO2)C(=O)N1CCC(N2CCCC2)CC1 (stereo not given),Percent Effect,"30.3 µM, […]",30.73%
CCN(Cc1nonc1C)C(=O)c1ccc(Br)o1,Percent Effect,"30.3 µM, […]",25.68%
O=C(O)C(F)(F)F.O=C1[C@H]2CN(CC3CCOCC3)C[C@H]2CN1Cc1cccc(F)c1,Percent Effect,"30.3 µM, […]",2.876%
CN1CCC2(CCCN(c3nccc(C(F)(F)F)n3)C2)CC1.O=C(O)C(F)(F)F,Percent Effect,"30.3 µM, […]",21.14%
CC(C)N1CCC2(CCCN(c3nccc(C(F)(F)F)n3)C2)CC1.O=C(O)C(F)(F)F,Percent Effect,"30.3 µM, […]",54.65%
O=C(O)C(F)(F)F.O=C(O)C(F)(F)F.c1cnc(N2CCCC3(CCN(c4ncccn4)C3)C2)nc1 (stereo not given),Percent Effect,"30.3 µM, […]",12.64%
O=C(c1ccccc1OCC1CC1)N1CCCC(n2ccnc2)C1 (stereo not given),Percent Effect,"30 µM, 30.03 µM",5.028%
Cc1cc(C)n(C2=NC(NCCC(C)C)c3c(sc4c3CCCC4)N2)n1 (stereo not given),Percent Effect,"30.3 µM, […]",29.71%
Cc1cc(C)n(-c2nc(NCCCO)c3c4c(sc3n2)CCCC4)n1,Percent Effect,"30.3 µM, […]",97.76%
Cc1nc(CN2CCCC2C(=O)OCc2ccccc2)oc1C (stereo not given),Percent Effect,"30.3 µM, […]",0.6047%
O=C1NCCN1C1CCN(Cc2nc(-c3ccc(F)cc3)no2)CC1,Percent Effect,30 µM,36.95%
Fc1ccc(-c2noc(CN3CCC(c4cc[nH]n4)CC3)n2)cc1,Percent Effect,"30.3 µM, […]",54.52%
c1ccc(-c2noc(CN3CCC(c4ccn[nH]4)CC3)n2)cc1,Percent Effect,"30 µM, 30.03 µM",52.27%
c1cc(C2CCN(Cc3nc(C4CC4)no3)CC2)[nH]n1,Percent Effect,"30.3 µM, […]",12.31%
Cc1cccc(-c2noc(CN3CCC(c4ccn[nH]4)CC3)n2)c1,Percent Effect,"30.3 µM, […]",43.8%
Cc1ccccc1-c1noc(CN2CCC(c3ccn[nH]3)CC2)n1,Percent Effect,"30.3 µM, […]",-17.93%
Cc1ccc(-c2noc(CN3CCC(c4ccn[nH]4)CC3)n2)cc1,Percent Effect,"30.3 µM, […]",12.54%
CC1COCCN1Cc1nc(-c2ccc(F)cc2)no1 (stereo not given),Percent Effect,30 µM,12.83%
c1ccc(-c2cc(CN3CCC(c4ccn[nH]4)CC3)on2)cc1,Percent Effect,"30 µM, 30.03 µM",56.61%
CC(C)c1cc(C(=O)NCCc2nc(-c3ccncc3)n[nH]2)[nH]n1,Percent Effect,"30.3 µM, […]",-0.4105%
Cc1cc(SC(C)(C)C)ccc1NC(C)C(=O)NC(N)=O (stereo not given),Percent Effect,"30.3 µM, […]",-16.97%
Cc1nc(C2CCCC2)sc1C(N)=O,Percent Effect,"30.3 µM, […]",-15.57%
Cc1cnn(CC2CCCN2c2ncnc3ccsc23)c1 (stereo not given),Percent Effect,30 µM,46.26%
CCCNC(=O)COc1cccc(-c2nc(C(C)C)no2)c1,Percent Effect,"30.3 µM, […]",13.17%
CCC(Nc1nc(CCN)nc2ccccc12)c1cccs1 (stereo not given),Percent Effect,"30.3 µM, […]",67.47%
NCCc1nc(N[C@@H](CO)c2ccccc2)c2ccccc2n1,Percent Effect,"30.3 µM, […]",7.922%
CCC(Nc1nc(CCN)nc2ccccc12)c1cc(C)ccn1 (stereo not given),Percent Effect,"30.3 µM, […]",19.32%

# — ChEMBL document CHEMBL3988442, “University of Dundee, Small-Polar-MMV Screening Library” (2021)
